# ASM inhibitor = human S-ASM enzyme inhibition; AID 504937; Potency, µM (series often up to 57.5 µM), for inactives: at the top dose activity change, negative = inhibition, actives largely listed as inhibitors; placental ASM, HMU-PC fluorogenic substrate, 60 min; P17405; actives 0.006% (n = 340,000); further: potency means the concentration at half of the fitted maximal effect
# Target sequence (P17405 47-631 limits assumed): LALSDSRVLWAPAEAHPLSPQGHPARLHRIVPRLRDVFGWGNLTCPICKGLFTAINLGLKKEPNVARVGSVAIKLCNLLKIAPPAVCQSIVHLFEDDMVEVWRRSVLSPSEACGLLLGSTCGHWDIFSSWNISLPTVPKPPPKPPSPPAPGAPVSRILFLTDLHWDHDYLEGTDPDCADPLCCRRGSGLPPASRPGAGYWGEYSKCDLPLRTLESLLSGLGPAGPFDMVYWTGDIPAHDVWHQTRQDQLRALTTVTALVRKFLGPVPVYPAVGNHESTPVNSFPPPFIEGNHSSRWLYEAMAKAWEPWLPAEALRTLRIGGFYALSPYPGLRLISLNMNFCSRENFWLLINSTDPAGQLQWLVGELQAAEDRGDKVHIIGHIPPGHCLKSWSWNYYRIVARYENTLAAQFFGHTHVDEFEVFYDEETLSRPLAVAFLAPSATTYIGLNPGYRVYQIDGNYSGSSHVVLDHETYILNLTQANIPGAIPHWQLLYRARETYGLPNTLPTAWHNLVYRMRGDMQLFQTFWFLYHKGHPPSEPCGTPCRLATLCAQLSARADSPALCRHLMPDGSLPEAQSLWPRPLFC
#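 Fluorescence read-out (Ex 386 nm, Em 447 nm) after stopping the reaction at pH 10. Enzyme: ASM from human placenta; substrate HMU-PC0, 9 uM final; 60 min, 37 °C. Compound preincubation 10 min, ambient temperature.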
# KB-3-1 tox = kills parental KB-3-1 adenocarcinoma cells. KB-3-1 viability, CellTiter-Glo ATP luminescence, 72 h. Potency, µM (series often up to 46.1 µM), hits mostly cytotoxic. actives 1.4% (n = 400,000); further: potency means the concentration at half of the fitted maximal effect; on the % scale 0 is the no-effect control and ±100 the full control effect; nearly all actives have a fitted effect of over 60% in size
#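 Here the drug-naive KB-3-1 line serves as comparator for MDR sub-line selectivity; cells received compound titrations, 72 h at 37 °C, then CellTiter-Glo readout.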
# MCF10A rereplic = inducers of DNA re-replication in MCF 10A breast cells; MCF 10A DNA re-replication, Hoechst nuclear intensity, 48 h; Potency, µM (doses to about 46.1 µM), without a hit: at the top dose activity, positive = re-replication, usual class: activators; actives 2.9% (n = 350,000); AID 624296; further: potency means the concentration at half of the fitted maximal effect; % of control where 0% means no effect; nearly all actives have a fitted effect of over 50% in size
# Giardia kill = Giardia lamblia killing; Giardia lamblia trophozoite viability; activity change, % at 7.66 µM, hits read low; actives 0.15% (n = 340,000); AID 540267; in the data active means activity change below about -80%; inconclusive means between about -30% and that limit;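 further: parasites exposed to compound for two days anaerobically before the ATP read; on the % scale 0 is the no-effect control and ±100 the full control effect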
#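 Giardia trophozoites, 100 cells per well, were exposed to compounds for 48 hrs at 37 deg C under anaerobic conditions; viability was then read as ATP content by bioluminescence after 15-30 min at room temperature.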
# SW480 rerep = induces DNA re-replication in SW480 colon adenocarcinoma cells. SW480 DNA re-replication, Hoechst DNA content imaging, 48 h. Potency, µM (series often up to 46.1 µM), without a hit: at the top dose re-replication activation, actives largely listed as activators. actives 1.8% (n = 340,000). AID 624297; further: potency means the concentration at half of the fitted maximal effect; % of control where 0% means no effect; nearly all actives have a fitted effect of over 55% in size
#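 SW480 cells exposed to compounds for 48 hr at 37 C, 5% CO2, then Hoechst-stained 40 min. Nuclear DNA content imaged by fluorescence scanning (405 nm excitation, 500-530 nm emission); re-replication scored as increased high-intensity nuclei.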
# KB-V1 MDR tox = kills drug-selected multidrug resistant KB-V1 cells | KB-V1 MDR cells viability, CellTiter-Glo, 72 h | Potency, µM (doses to about 46.1 µM), actives largely listed as cytotoxic | actives 3.4% (n = 400,000); further: potency means the concentration at half of the fitted maximal effect; on the % scale 0 is the no-effect control and ±100 the full control effect; nearly all actives have a fitted effect of over 60% in size
#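 Readout: CellTiter-Glo luminescence, 10 min after addition. Cells: KB-V1 MDR subline, 72 h at 37 degrees C with compound. Analysis: corrected, normalized data fitted to concentration-effect curves.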
# An asterisk follows results filed as active; i = inactive; ? = inconclusive; / = no result given; ! = not confirmed by another sample. Hits are enriched below; roughly 6.9% of the tested compounds scored in any of these assays. Unless noted, the call rests on the fitted dose curve; in most records, active means well fitted curve in the direction sought with a large enough effect; inconclusive means small, poorly fitted or top-dose-only effect, or another doubt; inactive means no such curve, though single readings can be large; an effect the other way counts as inactive or inconclusive.
SMILES,ASM inhibitor,KB-3-1 tox,MCF10A rereplic,Giardia kill,SW480 rerep,KB-V1 MDR tox
CCSc1nnc([C@H](Cc2ccccc2)NC(=O)OC(C)(C)C)o1,3%,i,7%,-1,2%,16µM*
COc1ccc(OC)c(NC(=O)Nc2nc(C(C)N)cs2)c1 (configuration not stated),/,i,/,/,/,i
COc1cccc(OC)c1NC(=O)Cc1nn(C)c(=O)c2ccccc12,0%,i,5%,18,-27%,i
COc1ccc(NC(=O)Nc2ccc3c(c2)CCC3)cc1OC,-3%,i,2%,-11,2%,i
CCCCCCCN1CCC(=O)N([C@H](CO)CC(C)C)CC1,13%,i,-8%,-3,13%,i
COc1ccc(-c2n[nH]c(C)c2-c2cnn(-c3ccccc3)c2)c(O)c1C,-14%,?,?,15,15µM*,?
Nc1nc(NCc2ccc(Cl)cc2Cl)c2[nH]cnc2n1,/,i,/,2,/,?
Cc1cc(C(=O)CCl)c(C)n1-c1ccon1,5%,?,?,27,12µM*,?
CCCC(=O)NNc1c2ccccc2nc2ccccc12,12%,i,-9%,3,-9%,16µM*
CSc1ccccc1OCc1cc(C(=O)NCCC2=CCCCC2)no1,/,i,9%,-2,2%,23µM*
COC(=O)/C=C1\S/C(=N/NC(=O)c2ccccc2)NC1=O,-5%,i,-2%,-18,-8%,i
CCOc1cc(NC(=S)Nc2cccc(OC)c2)c(OCC)cc1NC(=O)C(C)C,0%,i,2%,14,8%,i
O=c1cc(-c2ccccc2)nc(SCc2nc(-c3ccccc3Cl)no2)[nH]1,/,i,/,/,/,i
COc1ccc(-c2noc(-c3ccc(NC(C)c4ccccc4)c([N+](=O)[O-])c3)n2)cc1OC (configuration not stated),/,i,/,/,/,i
CCCc1cc(-c2nc(N)ncc2-c2ccc3c(c2)OCCCO3)c(O)cc1OC,-10%,i,?,-8,?,2.9µM*
CC(C)(C)C(=O)/C(=C/c1ccc(Cl)cc1)n1cncn1,0%,?,6.5µM*,-14,?,?
O=S1(=O)N=C(Sc2ccc3c(c2)OCCO3)c2ccccc21,/,i,/,/,/,i
CCn1c2ccccc2c2cc(NC(=O)c3cc(OC)c(OC)c(OC)c3)ccc21,-22%,0.58µM*,?,-9,0.82µM*,?
Cn1nnnc1Sc1ncnc2scc(-c3ccsc3)c12,1%,?,16µM*,?,?,i
CC[N+](C)(C)c1ccc(/C=C/c2ccc3ccccc3n2)cc1,/,2.9µM*,/,/,/,i
CCc1ccccc1NC(=O)Cn1nnc(C(=O)NCc2ccco2)c1N,/,8.2µM*,/,/,/,?
COc1ccc(C(c2sc3ncnn3c2O)N2CCN(c3ccccc3F)CC2)cc1OC (configuration not stated),0%,2.9µM*,0%,-8,-4%,1.6µM*
Nc1nnnn1/N=C/c1ccc(Br)cc1,-1%,i,?,0,-43%,i
Cc1nn(C)cc1C(C(=O)NC1CCCCC1)N(C(=O)Cn1nnc2ccccc21)c1ccc(F)cc1 (configuration not stated),1%,i,26µM*,10,?,i
CCc1cccc(NC(=O)c2cc3c(=O)[nH]c4ccccc4c3n2C)c1,/,i,/,/,/,i
Cn1nnnc1Sc1ncnc2scc(-c3cccc(C(F)(F)F)c3)c12,-7%,?,3.3µM*,0,?,?

# Assay outcomes (PubChem)
